# Measured values published in the supplement of paper PMC11732987, “Enantioselective OTUD7B fragment discovery through chemoproteomics screening and high-throughput optimisation” (Communications Chemistry, 2025).
# A number with no mark means an inactive call.
# Key:
# Assay in all cases: log2 ratio of Biotin-Ahx-Ub-VS probe labelling (fragment/DMSO); higher = less target engagement (more negative = stronger competition), active = hit call of the paper (q ≤ 0.05, log2 ratio ≤ -1)
# Conditions in all cases: compound concentration: 200 uM; treatment time: 3 h
# [1] = molecular target: T1, USP19 (UniProt O94966)
# T1 sequence (whole entry): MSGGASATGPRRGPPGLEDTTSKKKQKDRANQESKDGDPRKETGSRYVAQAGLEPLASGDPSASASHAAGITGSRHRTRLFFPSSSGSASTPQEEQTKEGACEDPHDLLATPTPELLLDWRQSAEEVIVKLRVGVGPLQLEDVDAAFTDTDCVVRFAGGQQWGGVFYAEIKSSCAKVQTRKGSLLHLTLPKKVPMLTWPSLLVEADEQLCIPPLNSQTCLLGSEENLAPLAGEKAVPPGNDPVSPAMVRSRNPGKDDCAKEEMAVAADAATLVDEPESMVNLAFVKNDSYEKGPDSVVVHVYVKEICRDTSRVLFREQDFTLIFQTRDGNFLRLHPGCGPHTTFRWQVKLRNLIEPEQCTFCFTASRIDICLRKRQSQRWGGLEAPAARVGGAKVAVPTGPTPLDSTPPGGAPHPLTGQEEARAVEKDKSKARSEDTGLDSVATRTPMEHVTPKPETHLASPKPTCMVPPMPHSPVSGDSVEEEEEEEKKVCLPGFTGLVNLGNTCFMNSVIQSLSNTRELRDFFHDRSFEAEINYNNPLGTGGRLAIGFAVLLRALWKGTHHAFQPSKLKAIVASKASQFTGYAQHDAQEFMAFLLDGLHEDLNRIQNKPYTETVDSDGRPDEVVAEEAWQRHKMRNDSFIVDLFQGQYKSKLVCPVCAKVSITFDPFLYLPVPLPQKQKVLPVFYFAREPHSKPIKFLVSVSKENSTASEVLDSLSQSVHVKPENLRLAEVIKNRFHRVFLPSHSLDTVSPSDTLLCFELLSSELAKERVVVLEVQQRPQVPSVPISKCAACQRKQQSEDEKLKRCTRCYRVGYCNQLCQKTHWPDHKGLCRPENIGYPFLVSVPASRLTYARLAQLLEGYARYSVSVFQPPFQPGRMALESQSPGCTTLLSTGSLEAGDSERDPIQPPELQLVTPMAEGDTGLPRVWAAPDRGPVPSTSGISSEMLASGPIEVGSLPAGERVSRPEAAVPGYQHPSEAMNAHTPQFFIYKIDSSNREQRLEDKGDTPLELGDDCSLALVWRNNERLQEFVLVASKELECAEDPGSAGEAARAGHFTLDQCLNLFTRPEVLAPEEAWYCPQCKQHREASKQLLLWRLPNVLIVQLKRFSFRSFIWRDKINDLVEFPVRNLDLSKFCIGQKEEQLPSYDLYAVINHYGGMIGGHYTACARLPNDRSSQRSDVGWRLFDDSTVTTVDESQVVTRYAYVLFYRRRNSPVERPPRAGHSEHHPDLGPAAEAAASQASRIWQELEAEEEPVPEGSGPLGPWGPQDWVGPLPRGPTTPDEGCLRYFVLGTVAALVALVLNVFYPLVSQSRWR
# Outline: (§1)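 Labelled DUBs from HEK293T lysate were NeutrAvidin-enriched, digested with LysC and trypsin, and run by diaPASEF LC-MS/MS. Before that, each 495 µg sample in Tris/CHAPS/IGEPAL buffer with protease inhibitors was treated in triplicate with fragment at 200 µM or vehicle for 3 h, then with Biotin-Ahx-Ub-VS at 0.5 µM final for 1 h. Values are average log2 ratios of fragment over vehicle by unpaired t-test, based on global-median-normalised Spectronaut label-free quantities from proteins with ≥2 unique peptides.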
# [2] = molecular target: USP24 (UniProt Q9UPU5)
# USP24, sequence (Q9UPU5 whole entry): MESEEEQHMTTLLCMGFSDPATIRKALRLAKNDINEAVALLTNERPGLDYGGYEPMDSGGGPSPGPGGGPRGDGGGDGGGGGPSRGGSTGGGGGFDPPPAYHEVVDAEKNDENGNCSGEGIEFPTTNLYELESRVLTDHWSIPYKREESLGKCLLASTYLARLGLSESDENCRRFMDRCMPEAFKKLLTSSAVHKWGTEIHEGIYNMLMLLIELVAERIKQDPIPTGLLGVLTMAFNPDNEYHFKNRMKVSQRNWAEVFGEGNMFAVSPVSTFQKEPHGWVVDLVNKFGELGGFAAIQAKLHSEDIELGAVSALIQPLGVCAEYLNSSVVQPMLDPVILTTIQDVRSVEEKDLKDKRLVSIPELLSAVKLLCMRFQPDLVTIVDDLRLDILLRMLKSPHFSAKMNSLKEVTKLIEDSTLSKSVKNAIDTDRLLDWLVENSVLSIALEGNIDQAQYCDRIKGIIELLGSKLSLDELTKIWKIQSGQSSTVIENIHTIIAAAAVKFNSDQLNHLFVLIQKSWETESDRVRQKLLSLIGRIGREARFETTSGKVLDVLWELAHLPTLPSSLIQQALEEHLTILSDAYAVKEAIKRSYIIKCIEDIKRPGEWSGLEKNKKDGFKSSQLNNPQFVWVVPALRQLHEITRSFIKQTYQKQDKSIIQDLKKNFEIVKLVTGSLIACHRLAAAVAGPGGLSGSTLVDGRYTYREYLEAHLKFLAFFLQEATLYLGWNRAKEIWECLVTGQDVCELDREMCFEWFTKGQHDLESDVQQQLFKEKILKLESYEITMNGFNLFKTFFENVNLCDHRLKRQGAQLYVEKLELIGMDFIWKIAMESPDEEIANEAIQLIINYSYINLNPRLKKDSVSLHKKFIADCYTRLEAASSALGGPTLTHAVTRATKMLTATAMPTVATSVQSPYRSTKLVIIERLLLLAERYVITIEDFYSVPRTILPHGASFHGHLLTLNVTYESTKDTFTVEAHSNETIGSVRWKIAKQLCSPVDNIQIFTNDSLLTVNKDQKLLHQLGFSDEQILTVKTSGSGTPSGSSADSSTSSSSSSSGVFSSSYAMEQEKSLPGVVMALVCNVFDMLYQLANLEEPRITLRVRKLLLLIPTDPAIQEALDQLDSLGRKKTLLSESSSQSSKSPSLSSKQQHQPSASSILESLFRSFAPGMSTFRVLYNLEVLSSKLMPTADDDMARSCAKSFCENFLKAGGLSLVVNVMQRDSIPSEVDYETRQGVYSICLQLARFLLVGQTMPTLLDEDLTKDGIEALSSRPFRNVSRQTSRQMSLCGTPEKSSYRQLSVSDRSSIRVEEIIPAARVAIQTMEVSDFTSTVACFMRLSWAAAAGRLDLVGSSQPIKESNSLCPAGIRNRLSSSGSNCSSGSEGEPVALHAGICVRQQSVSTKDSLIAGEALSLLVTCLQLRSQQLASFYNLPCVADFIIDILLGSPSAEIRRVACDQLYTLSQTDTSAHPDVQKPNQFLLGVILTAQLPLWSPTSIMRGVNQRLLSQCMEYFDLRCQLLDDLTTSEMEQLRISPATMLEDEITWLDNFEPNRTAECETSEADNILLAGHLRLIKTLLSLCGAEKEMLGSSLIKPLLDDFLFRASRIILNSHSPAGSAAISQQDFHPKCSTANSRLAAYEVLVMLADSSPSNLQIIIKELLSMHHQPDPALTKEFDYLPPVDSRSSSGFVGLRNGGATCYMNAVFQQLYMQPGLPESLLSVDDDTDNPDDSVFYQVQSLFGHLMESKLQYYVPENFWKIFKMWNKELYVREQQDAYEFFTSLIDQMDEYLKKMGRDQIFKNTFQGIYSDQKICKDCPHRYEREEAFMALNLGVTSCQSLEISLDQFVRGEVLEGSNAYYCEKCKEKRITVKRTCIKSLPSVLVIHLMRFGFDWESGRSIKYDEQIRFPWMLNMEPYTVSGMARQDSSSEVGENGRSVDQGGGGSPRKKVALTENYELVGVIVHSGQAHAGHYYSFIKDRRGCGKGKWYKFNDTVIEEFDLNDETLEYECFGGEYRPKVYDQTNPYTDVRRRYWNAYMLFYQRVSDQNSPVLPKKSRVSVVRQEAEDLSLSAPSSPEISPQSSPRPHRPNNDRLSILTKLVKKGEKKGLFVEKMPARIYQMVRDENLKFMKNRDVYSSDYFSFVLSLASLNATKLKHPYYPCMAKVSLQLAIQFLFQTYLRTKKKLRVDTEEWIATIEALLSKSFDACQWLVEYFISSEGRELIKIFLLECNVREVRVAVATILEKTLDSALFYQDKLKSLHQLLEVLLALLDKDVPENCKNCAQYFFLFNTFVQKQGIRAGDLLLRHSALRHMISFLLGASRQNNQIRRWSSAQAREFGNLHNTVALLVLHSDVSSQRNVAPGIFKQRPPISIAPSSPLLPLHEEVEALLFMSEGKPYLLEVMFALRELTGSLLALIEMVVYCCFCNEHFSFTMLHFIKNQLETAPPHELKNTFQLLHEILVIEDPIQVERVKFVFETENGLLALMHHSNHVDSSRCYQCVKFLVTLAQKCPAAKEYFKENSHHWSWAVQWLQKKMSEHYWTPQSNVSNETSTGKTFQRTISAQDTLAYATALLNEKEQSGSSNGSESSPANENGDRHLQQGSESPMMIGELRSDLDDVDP
# Outline: as §1
# [3] = molecular target: T2, USP25 (UniProt Q9UHP3)
# T2 sequence (whole entry): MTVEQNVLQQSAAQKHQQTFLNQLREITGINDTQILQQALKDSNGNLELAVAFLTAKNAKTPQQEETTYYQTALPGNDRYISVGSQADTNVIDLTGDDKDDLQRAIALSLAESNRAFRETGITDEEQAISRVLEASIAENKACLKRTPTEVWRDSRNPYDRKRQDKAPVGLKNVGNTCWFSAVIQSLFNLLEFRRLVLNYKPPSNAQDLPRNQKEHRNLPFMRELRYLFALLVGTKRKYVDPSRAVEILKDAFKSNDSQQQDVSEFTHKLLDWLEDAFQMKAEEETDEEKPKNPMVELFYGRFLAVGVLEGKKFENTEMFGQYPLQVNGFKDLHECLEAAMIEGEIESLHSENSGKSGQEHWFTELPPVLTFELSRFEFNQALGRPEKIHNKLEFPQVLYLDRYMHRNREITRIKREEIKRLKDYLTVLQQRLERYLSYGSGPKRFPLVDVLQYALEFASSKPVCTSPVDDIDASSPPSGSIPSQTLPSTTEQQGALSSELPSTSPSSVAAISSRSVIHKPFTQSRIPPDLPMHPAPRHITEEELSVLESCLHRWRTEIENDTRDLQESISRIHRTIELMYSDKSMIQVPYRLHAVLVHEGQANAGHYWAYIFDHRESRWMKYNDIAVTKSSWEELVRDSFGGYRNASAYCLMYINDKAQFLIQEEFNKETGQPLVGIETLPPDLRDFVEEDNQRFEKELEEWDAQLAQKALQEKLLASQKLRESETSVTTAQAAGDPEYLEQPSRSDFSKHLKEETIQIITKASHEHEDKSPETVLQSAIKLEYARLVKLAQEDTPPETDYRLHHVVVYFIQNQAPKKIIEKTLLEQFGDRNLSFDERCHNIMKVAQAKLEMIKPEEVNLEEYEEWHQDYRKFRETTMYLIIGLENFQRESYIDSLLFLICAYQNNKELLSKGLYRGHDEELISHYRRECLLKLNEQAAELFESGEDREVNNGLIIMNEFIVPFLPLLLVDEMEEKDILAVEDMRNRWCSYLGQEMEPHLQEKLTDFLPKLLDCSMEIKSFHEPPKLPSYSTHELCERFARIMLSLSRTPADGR
# Outline: as §1
# [4] = molecular target: T3, USP28 (UniProt Q96RU2)
# T3 sequence (whole entry): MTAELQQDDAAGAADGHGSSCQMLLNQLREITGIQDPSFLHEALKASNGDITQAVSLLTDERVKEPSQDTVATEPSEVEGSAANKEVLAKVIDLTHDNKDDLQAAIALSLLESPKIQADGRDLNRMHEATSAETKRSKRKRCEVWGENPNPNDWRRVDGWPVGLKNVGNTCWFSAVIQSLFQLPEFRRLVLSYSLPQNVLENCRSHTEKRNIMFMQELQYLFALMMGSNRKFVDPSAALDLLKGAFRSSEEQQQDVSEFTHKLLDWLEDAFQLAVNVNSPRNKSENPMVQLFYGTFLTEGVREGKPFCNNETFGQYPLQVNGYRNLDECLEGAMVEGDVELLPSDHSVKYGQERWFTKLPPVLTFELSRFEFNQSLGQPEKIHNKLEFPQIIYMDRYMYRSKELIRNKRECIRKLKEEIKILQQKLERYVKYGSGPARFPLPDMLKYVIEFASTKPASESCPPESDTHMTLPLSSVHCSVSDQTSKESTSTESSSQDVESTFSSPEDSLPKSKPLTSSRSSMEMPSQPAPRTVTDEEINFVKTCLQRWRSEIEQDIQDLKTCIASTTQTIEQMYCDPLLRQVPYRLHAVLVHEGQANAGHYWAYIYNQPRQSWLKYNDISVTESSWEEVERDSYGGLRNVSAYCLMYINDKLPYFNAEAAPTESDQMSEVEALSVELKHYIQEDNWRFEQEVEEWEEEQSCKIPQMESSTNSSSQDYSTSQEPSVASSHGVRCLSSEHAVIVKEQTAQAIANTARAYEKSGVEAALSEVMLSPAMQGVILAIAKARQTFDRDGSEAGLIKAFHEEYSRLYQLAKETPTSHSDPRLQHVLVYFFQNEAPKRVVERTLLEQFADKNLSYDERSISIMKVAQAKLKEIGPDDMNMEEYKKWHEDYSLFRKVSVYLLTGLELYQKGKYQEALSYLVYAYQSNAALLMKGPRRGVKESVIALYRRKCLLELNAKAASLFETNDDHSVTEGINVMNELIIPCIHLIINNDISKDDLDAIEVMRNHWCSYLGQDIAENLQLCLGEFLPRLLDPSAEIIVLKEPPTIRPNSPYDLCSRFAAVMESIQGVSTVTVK
# Outline: as §1
compound,measurement,setting,value
N#Cc1cnn(-c2ccccc2)c1NC(=O)CCl,log2 ratio of Biotin-Ahx-Ub-VS probe labelling,[1],-0.232
same,log2 ratio of Biotin-Ahx-Ub-VS probe labelling,[2],-0.338
same,log2 ratio of Biotin-Ahx-Ub-VS probe labelling,[3],-2.88 (active)
same,log2 ratio of Biotin-Ahx-Ub-VS probe labelling,[4],-2.37 (active)
